Results filed as inconclusive are left out. Activity calls are given as the source filed them. Calls follow the shape of the dose curve; as a rule, active = well fitted activation curve with a large enough effect; inconclusive = small, poorly fitted or top-dose-only effect; inactive = flat fitted curve, though single readings scatter.
assay: qHTS for Inhibitors of Cell Surface uPA Generation: Confirmatory Assay for Cherry-picked Compounds; settings: cell surface uPA activity generation, qHTS confirmation; series mostly up to 115 µM
Method in brief: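 RAW 264.7 cells at 4000/well, incubated overnight, then treated with compounds. After 24 h at 37 C, viability was read by ATPlite luminescence. An increase in signal indicates blocked uPA-dependent LF entry.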

Potency, inactive:
Cc1cc(=O)[nH]c(=S)[nH]1, CCc1cc(CC)c(/C=N/NC(N)=O)c(CC)c1, Cc1cc(C)cc(NC(=O)Cc2ccc(NC3=NC4CS(=O)(=O)CC4S3)cc2)c1 (stereo not drawn), O=[N+]([O-])c1cccc(-c2noc(-c3cccs3)n2)c1, O=C(CSc1nncs1)NC(=O)NCc1ccco1, Cc1cccc(Nc2ccc(NCc3ccccc3)nn2)c1, COc1ccccc1NC(=O)Cn1ncc2c1-c1ccccc1OC2, COc1ccc(-c2cccc(-c3cc(=O)oc4cc(OC)c(OC)c(OC)c34)c2)cc1, Cc1ccc(C(O)(COC(=O)C(C)C)COC(=O)C(C)C)c(O)c1, CCOCCCn1c(SCC(=O)Nc2oc(C)c3c(C)n[nH]c(=O)c23)nc2ccccc2c1=O, CC1=NN(C(N)=S)C(=O)C1N=Nc1ccccc1C(=O)O (stereo not drawn), C=CCOC(=O)C1=C[C@@H](c2coc3ccccc3c2=O)C[C@@H](OCc2ccc(CO)cc2)O1, COc1cc(C(=O)N/N=C(\Cc2ncc[nH]2)c2ccccc2)cc(OC)c1OC, COc1ccc(-c2cc3nc(-c4ccccc4)cc(N4CCCC(O)C4)n3n2)cc1 (stereo not drawn), Cc1ccc2c(c1)N(CC(=O)NCCCc1ccccc1)C(=O)c1cccnc1O2, CCCCNc1c(-c2ccc(-c3cccc(Cl)c3)cc2)nc2ccccn12, COc1ccc(/C(C)=N/N2CCOCC2)c(O)c1, COc1ccc(C(=O)NCCOC(C)C)cc1OC1CCN(C(C)=O)CC1

Source: PubChem BioAssay AID720519 (National Center for Advancing Translational Sciences (NCATS), 2013)
